# Screening data as filed in PubChem.
# Sampled rows, rich in hits. Any-hit rate of the full collection: about 1.3%.
# RN4220 kill – growth inhibition of S. aureus RN4220, primary screen, OD600. 0.33% of 330,000 active. inhibition, % (no concentration beside the values). AID 1259311, 2017. 16 h; in the data active means inhibition above about 85%;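 further: plate controls were untreated cells for no effect and reference antibiotic for full effect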
# 3CLpro inhibitor – SARS-CoV 3CLpro protease inhibitors, primary screen, biochemical, quenched FRET | Replicase polyprotein 1ab (Severe acute respiratory syndrome coronavirus), P0C6X7 | recombinant SARS-CoV 3CLpro, quenched FRET peptide cleavage | inhibition, % at 6 µM | 0.14% of 290,000 active | AID 1706, 2009; in the data active means inhibition above about 12%
# CCHFV vOTU inh – CCHFV vOTU protease inhibitors, primary screen, biochemical, Pep-AMC substrate, fluorescence; Crimean-Congo hemorrhagic fever virus L polyprotein viral ovarian tumor (vOTU) protease …; 0.55% of 370,000 active; AID 651958, 2012; inhibition, % at 11.5 µM; in the data active means inhibition above about 30%; further: 0% = vehicle wells with enzyme and 100% = no enzyme wells
# Mtb betalactam – beta-lactam sensitization of Mtb H37Rv, H37Rv. inhibition, % at 25 µM. 0.27% of 330,000 active. M. tuberculosis H37Rv growth with meropenem, percent inhibition. AID 434955, 2010; call rule not given here;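 further: growth measured after seven days incubation then overnight dye step; 0% = bacteria only wells and 100% = bacteria with antibiotic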
# MazEF act – activators of E. coli MazEF toxin-antitoxin RNase, primary screen, biochemical, fluorescence, uHTS. Endoribonuclease toxin MazF (Escherichia coli (strain K12)), P0AE70. 0.32% of 350,000 active. FAM/BHQ RNA-DNA oligo cleavage fluorescence, 5 h. activation, % at 20 µM; in the data active means activation above about 50%
# Target sequence (P0AE70 whole entry, looked up): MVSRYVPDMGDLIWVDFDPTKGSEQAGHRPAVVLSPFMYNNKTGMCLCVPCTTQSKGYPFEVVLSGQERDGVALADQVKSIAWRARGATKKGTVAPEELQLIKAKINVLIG
# ugtP null kill – growth inhibition of ugtP-null S. aureus, primary screen, RN4220 ugtP deletion, OD600 | 16 h | growth inhibition, % (no concentration beside the values) | 0.54% of 330,000 active | AID 1259309, 2017; in the data active means growth inhibition above about 68%;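 further: plate controls were untreated wells for no effect and antibiotic for full effect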
# The depositor's hits bear a star; . = no result given; + = active, no number.
SMILES,RN4220 kill,3CLpro inhibitor,CCHFV vOTU inh,Mtb betalactam,MazEF act,ugtP null kill
C[C@@H]1CN(c2c(F)c(N)c3c(=O)c(C(=O)O)cn(C4CC4)c3c2F)C[C@H](C)N1,.,3,.,.,.,.
COc1ccc(/C=C/c2nc3ccccc3c(=O)n2-c2cccc(C(=O)O)c2)cc1,92*,-11,7,0,-5,84
C=CCOc1ccc2c(c1)C(=NO)c1cc(OCC=C)ccc1-2,15,2,-3,98,-4,81
CC(C)c1ccc(C=NNC(=O)c2cccc(S(=O)(=O)N3CCOCC3)c2)cc1,3,.,.,.,.,1
S=C(NCc1ccccn1)Nc1cccc(Cl)c1,6,1,-5,-10,-8,-12
Cc1ccc(C(=O)CSc2nnc(-c3ccc4[nH]c(C)c(C)c4c3)o2)cc1C,18,1,-14,10,-6,98*
O=C(N/N=C/c1cccnc1)c1ccc(NC(=O)C(c2ccccc2)c2ccccc2)cc1,.,-3,-2,0,61*,.
CCN(CC)CC(=O)NN=C(c1ccccc1)c1ccccc1,8,-1,5,-1,-10,11
CCCC(=O)NC(=S)Nc1ccc(N2CCN(C(=O)c3cccs3)CC2)cc1,97,6,1,97,-8,+
CCN(CC)c1nc(N)c2c(N)nc3c(c2c1C#N)CC(c1ccccc1)O3 (configuration not stated),1,-3,-10,0,10,-1
Oc1sc(C=Nc2ccccc2)c2ccccc12,1,-1,-17,6,140*,-4
O=Nc1c(O)c2ccccc2c2ccccc12,100*,.,0,100,8,99*
Cc1ccc(NS(=O)(=O)c2ccc3[nH]c(=O)sc3c2)cc1,-9,-3,-2,-8,4,100*
CCOC(=O)/C=c1\s/c(=C\c2c(OC)ccc3ccccc23)c(=O)n1CC(=O)NCC1CCCO1 (configuration not stated),.,5,0,.,+,.
C#CCCOC(=O)N1C2=NC(C(=O)OC)=C(C(=O)OC)C3N(C)c4ccccc4[C@]23CC1CO (some centres not stated),5,.,.,.,.,-2
CCCCCCn1c(=O)c(C(=O)NN=Cc2cccc(F)c2)c(O)c2ccccc21,60,.,.,.,.,100*
CCOc1ccc(S(=O)(=O)NN)cc1,0,-1,11,9,50*,-1
Cn1nnnc1SCC1=C(C(=O)O)N2C(=O)[C@@H](NC(=O)[C@H](O)c3ccccc3)[C@H]2SC1,.,-3,.,-2,5,.
CC(C)CSC1=NSC2=NC(=O)/C(=C\c3cccs3)C(=N)N12,41,0,-2,0,-18,4
COc1ccc(C(=O)c2c(C(F)(F)F)oc3c2C(=O)c2ccccc2C3=O)cc1OC,49,7,64*,99,2,80
CC(O)CC#Cc1ccc2oc(=O)c(-n3cc(-c4ccsc4)nn3)cc2c1 (configuration not stated),10,.,.,.,.,5
CCC(=Cc1ccccc1)c1cccc2[nH]c3c(OC)cccc3c12,39,.,.,.,.,97*
CCC(C)NC(=O)c1ccc(CNS(=O)(=O)c2ccc3c(c2)C(C)(C)C(=O)N3C)cc1 (configuration not stated),-3,-4,-1,-9,107*,8
O=C(c1ccc(S(=O)(=O)N2CCCCC2)cc1)N1CCc2ccccc2C1,18,0,-15,-3,-11,4
CC(=O)c1ccc(S(=O)(=O)NCCC(=O)NCCc2c[nH]c3ccccc23)cc1,8,.,-7,-1,5,-3
SMILES,RN4220 kill,3CLpro inhibitor,CCHFV vOTU inh,Mtb betalactam,MazEF act,ugtP null kill
C=CCCC(Cc1ccc(F)cc1)C(=O)OCC(NC(=O)C(CC=C)CC(=O)NCCO)C(C)(C)C (configuration not stated),9,.,.,.,.,0
O=C(CN(Cc1ccc(Cl)c(Cl)c1)S(=O)(=O)c1ccccc1)NN=Cc1ccc2c(c1)OCO2,-9,.,.,.,.,0
CCCSc1cc(N2CCN(C)CC2)nc(-c2ccc(OC)cc2)n1,-8,-3,3,99,0,100*
CCCCCC(=O)NN=Cc1ccc(N(C)C)cc1,3,.,.,.,.,0
CC(C)(C)OC(=O)C(Cc1ccccc1)NC(=O)c1nc[nH]c1C(=O)N1CCNCC1 (configuration not stated),8,.,.,.,.,10
CC(=Cc1ccc(C(=O)O)cc1)c1ccc2c(c1)C(C)(C)CCC2(C)C,77,.,.,.,.,99*
Cc1cccc(C(=O)OCc2cc3ccccc3[nH]c2=O)c1,-1,3,15,-1,77*,0
CNC(CC(C)C)C(=O)NC1C(=O)NC(CC(N)=O)C(=O)NC2C(=O)NC3C(=O)NC(C(=O)NC(C(=O)O)c4cc(O)cc(O)c4-c4cc3ccc4O)C(O)c3ccc(c(Cl)c3)Oc3cc2cc(c3OC2OC(CO)C(O)C(O)C2OC2C[C@](C)(N)C(O)C(C)O2)Oc2ccc(cc2Cl)C1O (some centres not stated),101*,.,-3,95,-5,100*
CC1(C(=O)NS(=O)(=O)c2ccc(Cl)cc2)CCN1C(=O)C1(c2ccc(Cl)cc2)CC1 (configuration not stated),.,.,12,.,.,.
Cc1cc(C)nc(SCc2ccc(C(=O)NN=Cc3ccccc3C(=O)O)cc2)n1,16,.,.,.,.,-3
CC(=NN(C)C)C1=C(O)c2ccccc2C1=O,5,.,.,.,.,8
CCCCOCC1CN(CCCC)S(=O)(=O)c2c(F)cccc2O1 (configuration not stated),.,.,15,.,.,.
COc1ccccc1C=NNC(=O)c1ccc(N(C)S(=O)(=O)c2ccccc2)cc1,4,.,.,.,.,4
COc1ccc(-c2noc(-c3ccccc3-c3ccccc3)n2)cc1,-3,0,5,-1,0,88*
Cc1[nH]n(-c2ccccc2)c(=O)c1C=Nc1ccc2[nH]c(=O)[nH]c2c1,.,5,-1,9,90*,.
O=C(Nc1ccc2nsnc2c1)N1CCCCC1,1,-1,6,-2,7,3
CCC(=O)[C@@]1(C)C(C)CC2C3CCC4=CC(=O)C=C[C@]4(C)C3C(O)C[C@@]21C (some centres not stated),11,.,.,.,.,2
O=C(Nc1ccc2oc(-c3ccncc3)nc2c1)c1ccc([N+](=O)[O-])o1,100*,-3,14,100,3,77
CC1(C)Cc2ccccc2-c2nnc(SCC(=O)Nc3nc4ccccc4s3)n21,88*,4,6,-4,-3,98*
COc1ccc(NC(=S)NC(=O)/C=C/c2cccs2)cc1,1,-3,-6,0,-2,84*
COc1cc(Cc2cc(N)nc(N)n2)cc(OC)c1OC,98*,-2,-1,-3,7,100*
CCc1cccc(NC(=O)CCCn2nc(CC)n3c(cc4occc43)c2=O)c1,-2,-2,1,1,-2,-2
O=C1CC(c2ccc(O)c(O)c2)Oc2c1ccc(O)c2O (configuration not stated),6,.,20,0,53*,-4
